# High-throughput results deposited in PubChem by National Center for Advancing Translational Sciences (NCATS).
# IL1B secr inh – inflammasome signaling inhibition, IL-1 beta readout; THP-1 LPS/ATP IL-1B secretion, AlphaLISA, 16 h; stronger effect = lower value; activity change, % at 57.5 µM; actives 4.7% (n = 360,000); in the data active means activity change below about -50%; inconclusive means mostly about -30% to -49%
#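 THP-1 cells pretreated 1 hr with compounds (up to 57.5 uM final), then stimulated with LPS (250 ng/mL final) plus ATP (1.25 mM final); secreted IL-1B measured by AlphaLISA after 16 hr, decreased signal indicating inhibition.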
# DT40 TDP1 no CPT – qHTS for Inhibitors of human tyrosyl-DNA phosphodiesterase 1 (TDP1): qHTS in cells in absence of CPT; Potency, µM (top dose mostly 46.2 µM), actives largely listed as inhibitors; actives 15% (n = 420,000); DT40 Tdp1-/- hTDP1 cells, no CPT, ATP luminescence, 48 h; further: nearly all actives have a fitted effect of over 55% in size
#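 Readout: luminescence from CellTiter-Glo after 30 min in the dark at RT. Cells: DT40 Tdp1-/- with stable hTDP1, 400/well. Exposure: compounds alone, ≥48 hr, 37 °C.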
# uPA generation – blocks generation of uPA at the cell surface | cell surface uPA generation assay, qHTS | Potency, µM (highest dose often 38.3 µM), usual class: inhibitors | actives 0.31% (n = 330,000); active means well fitted inhibition curve with a large enough effect; inconclusive means small, poorly fitted or top-dose-only effect; inactive means no such curve, though single readings can be large or run the other way; tested in mouse RAW 264.7 cells; further: nearly all actives have a fitted effect of over 55% in size
# DT40 TDP1 CPT – growth inhibition of DT40 Tdp1-/-;hTDP1 cells with camptothecin (screen for TDP1 inhibitors); chicken DT40 Tdp1-/-;hTDP1 cells + 20 nM CPT, ATP luminescence, 48 h; Potency, µM (top dose mostly 46.2 µM), usual class: inhibitors; actives 12% (n = 420,000); AID 686979; further: nearly all actives have a fitted effect of over 55% in size
#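 Chicken DT40 Tdp1-/- cells complemented with human TDP1, 400 cells/well, exposed to compounds plus 20 nM camptothecin for at least 48 h at 37 C; viability read as ATP content by CellTiter-Glo luminescence.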
# HT1080 IDH1KD tx – toxicity to HT-1080 IDH1 knockdown cells (counter line); AID 686971; actives 2% (n = 360,000); Potency, µM (highest dose often 46.1 µM), hits mostly cytotoxic; HT-1080 IDH1 knockdown viability, ATP luminescence, 48 h
#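 After a 2 h attachment period, IDH1KD HT-1080 cells took pin-transferred compound for 48 h at 37 °C; ATP-based luminescence after 10 min room-temperature reagent incubation reported viability.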
# HT1080NT lethal – kills 2HG-producing HT-1080-NT fibrosarcoma cells; HT-1080-NT fibrosarcoma viability, CellTiter-Glo ATP luminescence, 48 h; Potency, µM (titrated, usually from 46.1 µM), actives largely listed as cytotoxic; AID 686970; actives 1.6% (n = 360,000);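 further: NT is the 2HG producing partner of a matched IDH1 knockdown line; nearly all actives have a fitted effect of over 55% in size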
#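 HT-1080-NT fibrosarcoma cells (2HG-overproducing), 750 cells/well in RPMI with 5% FBS, dosed after 2 h and incubated 48 h at 37C. CellTiter-Glo luminescence normalized to DMSO and no-cell wells; concentration-response curves fitted and classed.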
# Numbers stand for hits; - = inactive; ? = inconclusive; . = not tested or not shown; [ ] = remark or other dose. This is a sample that favours compounds with a hit; in the whole collection about 19% have one here. Unless noted, the call rests on the fitted dose curve; in most records, active means well fitted curve in the direction sought with a large enough effect; inconclusive means small, poorly fitted or top-dose-only effect, or another doubt; inactive means no such curve, though single readings can be large; an effect the other way counts as inactive or inconclusive.
SMILES,IL1B secr inh,DT40 TDP1 no CPT,uPA generation,DT40 TDP1 CPT,HT1080 IDH1KD tx,HT1080NT lethal
COc1ccc(-n2nnnc2C2CCN(S(=O)(=O)c3cc(Cl)ccc3OC)CC2)cc1,.,18µM,.,13µM,.,.
CC1CCN(C(=O)Cn2cc(SCc3ccccc3)c3ccccc32)CC1,.,16µM,.,21µM,.,.
CC(C)COC(=O)NCCOC(=O)Nc1cccc(Cl)c1,-,16µM,-,16µM,-,-
CCn1c(C)c(C(=O)O)c2cc(OC)c3ccccc3c21,-,-,-,-,-,-
CCc1cccc(NC(=O)CC2Oc3ccc(C)cc3NC2=O)c1 (stereo not drawn),.,-,.,-,.,.
C=C(C)CSc1nc2sc3c(c2c(=O)n1-c1ccc(C)cc1)CCN(C)C3,-,12µM,-,18µM,-,-
N#Cc1cc2cc3c(cc2nc1N1CCCCC1)OCCO3,-,?,-,?,-,-
NCc1csc(NC(=O)Nc2cccc(C(F)(F)F)c2)n1,-,23µM,.,16µM,?,-
CCN(CC)C(=O)c1ccc2c(c1)N(Cc1ccc(C(F)(F)F)cc1)C(=O)c1ccccc1S2,.,18µM,.,16µM,.,.
Cc1ccc(O)c(-c2cc(-c3ccc(F)cc3)no2)c1,-,-,10µM,-,-,-
COc1ccccc1CN1CCCC(C(=O)N(C)Cc2ccccc2)C1 (stereo not drawn),-,?,-,?,-,-
COc1cc(C(=O)COC(=O)C2CCN(c3ccc(C(F)(F)F)cn3)CC2)ccc1OC(F)F,-,-,-,-,-,-
O=C(CCC1N=C2c3ccccc3N=C(SCc3ccccc3F)N2C1=O)NC1CCCCC1 (stereo not drawn),.,18.4µM,.,18.4µM,.,.
O=C(Cc1cccs1)NCCS(=O)(=O)N1CCN(c2ccccc2F)CC1,-,5.8µM,3.16µM,7.31µM,?,?
Cc1ccc(-n2nc(CO)c(C(=O)NCCc3ccccc3)n2)cc1C,.,?,.,-,.,.
COc1ccc(C(=O)N2CCC3(CCCN(c4ccc(-c5ccccc5)cc4)C3)CC2)cc1,.,?,.,-,.,.
Cc1ccc(C)c(NC(=O)CSc2nc3ccccc3nc2N2CCOCC2)c1,-,-,-,-,-,-
Cc1ccc(OCCn2c(C)nc3ccccc32)cc1,?,?,-,?,?,-
O=C(Cc1cccs1)Nc1nc(-c2cccnc2)cs1,-,8.2µM,-,16.4µM,-,-
CSc1nnc2ccc(-c3cccs3)nn12,-,-,-,-,-,-
CC(C)CNC(=S)NNC(=O)c1csc2c1CCCC2,?,?,.,?,?,8.9µM
COC(=O)c1cc(-c2c(C)oc3cc(OC(C)C)ccc3c2=O)c(C)o1,-,15µM,-,15µM,-,-
CCCCN(CCCC)S(=O)(=O)c1ccc(C(=O)Nc2nnc(COC)o2)cc1,-,16µM,-,18µM,12µM,?
C(=N\Nc1nc(-c2ccccc2)cs1)/c1cccs1,?,?,-,?,-,-
COc1ncc2nc(C)c(=O)n(Cc3cccs3)c2n1,.,?,.,-,.,.
SMILES,IL1B secr inh,DT40 TDP1 no CPT,uPA generation,DT40 TDP1 CPT,HT1080 IDH1KD tx,HT1080NT lethal
CN1/C(=C\C(=O)C(F)F)C(C)(C)c2ccccc21,-,-,-,-,-,-
Cn1c(=O)c(-c2ccc(F)cc2)nc2cnc(Nc3ccccc3)nc21,.,-,.,-,.,.
CNc1nc(Oc2ccc3sc(C)nc3c2)c2sccc2n1,-,21µM,.,21µM,?,-
Cn1nc(SCc2ccccc2)c(=O)[nH]c1=O,-,-,.,-,-,-
CCOC(=O)c1nc(Nc2ccc(OC)cc2)c2ccccc2n1,-,20.6µM,-,?,-,-
CC(Sc1nnc2n1CCCCC2)C(=O)Nc1ccc(S(N)(=O)=O)cc1 (stereo not drawn),-,-,-,-,-,-
CC1(C)C(=O)NC2=C1C(=O)C(=O)c1ccccc12,.,0.944µM,.,1.33µM,.,.
COc1ccccc1-c1ccnc(-n2ncc(C(=O)NCCc3cccnc3)c2C)n1,.,-,.,-[9.04 µM],.,.
O=C1c2ccccc2C(=O)N1c1nc(-c2ccc(F)cc2)cs1,.,?,.,-,.,.
CCC1CN(Cc2c(C)nc3sccn23)Cc2cc(OC)ccc2O1 (stereo not drawn),.,-,.,-[9.04 µM],.,.
Cc1cc(C)c2c(=O)cc(C(=O)NCc3ccc(S(N)(=O)=O)cc3)oc2c1,.,?,.,-,.,.
Cc1noc2ncnc(N3CCN(c4cccc(C(F)(F)F)c4)CC3)c12,.,8.2µM,.,12µM,.,.
COC(=O)[C@]12CCCCC=C1N(Cc1ccc(Cl)cc1Cl)C(=O)[C@H](CC(=O)NCCc1ccccc1OC)C2,-61,?,.,?,?,?
Cc1cc(C)cc(NC(=O)CSc2oc(-c3ccccc3)nc2S(=O)(=O)c2ccccc2)c1,.,23µM,.,18µM,.,.
CCC(=O)Nc1ccc(C(=O)Cn2ncc(Cl)c(Cl)c2=O)cc1,-96,6.5µM,7.9µM,5.2µM,?,-
O=C(O)Cn1c(-c2ccccc2)cc2ccccc21,-,-,-,-,-,-
O=C(c1ccc2c(=O)n3c(nc2c1)CCCCC3)N1CCN(c2ccc(Cl)cc2)CC1,?,18µM,-,23µM,-,-
CC1CCCCN1C(=O)Cn1c(=O)n(-c2ccc(Cl)cc2)c(=O)c2c3c(sc21)CCC3 (stereo not drawn),.,?,.,-,.,.
CC(C)C(=O)Nc1nc2c(ncn2[C@H]2CC(O)[C@@H](CO)O2)c(=O)[nH]1 (stereo partly drawn),.,12.6µM,.,11.2µM,.,.
COc1ccc(Cn2ccc3nc(C)c(C(=O)N4CCN(c5ccccc5F)CC4)cc3c2=O)cc1,.,18µM,.,23µM,.,.
C/C(=N\NC(=S)Nc1ccc(C)cc1)c1cccc(N)c1,-,?,-,?,-,-
CC(CCN1CCC(n2nccc2NC(=O)c2ccccc2Cl)CC1)c1ccccc1 (stereo not drawn),-,-,-,?,-,-
O=C(Nc1cccc(NC(=O)c2ccc(Br)o2)c1)c1ccccc1,?,?,-,?,-,-
Cc1cccc(C(=O)Nc2nnc(S(=O)(=O)N(C)c3ccccc3C)s2)c1,.,-,.,-,.,.
CCOc1cc(CNCCCN2CCOCC2)cc(Br)c1OCc1ccccc1Cl,-101.3,4.61µM,-,3.66µM,8.2µM,7.31µM
Cc1ccc(CNC(=O)CSc2nc3ccsc3c(=O)n2-c2ccc(C(=O)O)cc2)cc1,.,-,.,-,.,.
